Giardia kill: kills Giardia lamblia; Giardia lamblia trophozoite viability; activity change, % at 7.66 µM, hits read low; 0.15% of 340,000 active; in the data active = activity change below about -80%; inconclusive = between about -30% and that limit;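 also: parasites exposed to compound for two days anaerobically before the ATP read; % is scaled to controls: 0 for no effect and ±100 for the full control effect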
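Viability, read as ATP luminescence: trophozoites at 100 cells/well, compound added, 48 hrs anaerobic at 37 deg C, then 15-30 min room-temperature development before reading.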
Integrin act MD: integrin-mediated muscular dystrophy alleviation activation. AID 624291. 0.064% of 350,000 active. alpha7betagal myoblasts, beta-gal FDG fluorescence, 48 h. Potency, µM (doses to about 38.3 µM), for inactives: at the top dose activation, actives largely listed as activators;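 also: potency is read from the fitted curve at half-maximal effect; 100% = response of the positive control SU9516; nearly all actives have a fitted effect of over 60% in size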
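alpha7betagal+/- myoblasts (passage 13, 250/well) treated 48 h at 37C with compounds at 1:260 dilution of DMSO stock. Lysed, then beta-galactosidase activity read as FDG fluorescence (ex 480/em 540) after 30 min, with pre-read for autofluorescence.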
ERG-DNA inh: ERG Ets/DNA interaction inhibition; P11308; fluorescence polarization, His-ERG Ets domain / labelled DNA; Potency, µM (series often up to 76.9 µM), for inactives: at the top dose FP activity, negative = inhibition, actives largely listed as inhibitors; 0.028% of 370,000 active; AID 624246; active = well fitted inhibition curve with a large enough effect in the polarisation, with a control signal flat; inconclusive = small, poorly fitted or top-dose-only effect, or effect the other way, or a change in a side signal; inactive = no such curve, though single readings can be large or run the other way; the % refers to the polarisation;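 also: polarization taken with two DNA probes labelled with fluorescein and Texas red; potency is read from the fitted curve at half-maximal effect; % of control where 0% means no effect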
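His-tagged ERG Ets domain (1 uM in the protein solution; 300mM KCl, 50mM Tris-HCl, 1mM EDTA, 1mM DTT, pH 7.5) received compound, then a probe mix of 5 nM fluorescein-DNA and 100nM Texas-615-DNA. Fluorescence polarization was read for both dyes.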
RORgamma inh: blocks mouse ROR gamma transcriptional activity; 5.4% of 310,000 active; P51450; Potency, µM (top dose mostly 53.6 µM), without a hit: at the top dose activity change, negative = inhibition, most hits filed as inhibitors; Drosophila S2 Gal4-RORgamma UAS-luciferase reporter, 20 h; also: potency is read from the fitted curve at half-maximal effect; % is scaled to controls: 0 for no effect and ±100 for the full control effect; nearly all actives have a fitted effect of over 60% in size
Target sequence (P51450 whole entry, looked up, the tested form may be a part): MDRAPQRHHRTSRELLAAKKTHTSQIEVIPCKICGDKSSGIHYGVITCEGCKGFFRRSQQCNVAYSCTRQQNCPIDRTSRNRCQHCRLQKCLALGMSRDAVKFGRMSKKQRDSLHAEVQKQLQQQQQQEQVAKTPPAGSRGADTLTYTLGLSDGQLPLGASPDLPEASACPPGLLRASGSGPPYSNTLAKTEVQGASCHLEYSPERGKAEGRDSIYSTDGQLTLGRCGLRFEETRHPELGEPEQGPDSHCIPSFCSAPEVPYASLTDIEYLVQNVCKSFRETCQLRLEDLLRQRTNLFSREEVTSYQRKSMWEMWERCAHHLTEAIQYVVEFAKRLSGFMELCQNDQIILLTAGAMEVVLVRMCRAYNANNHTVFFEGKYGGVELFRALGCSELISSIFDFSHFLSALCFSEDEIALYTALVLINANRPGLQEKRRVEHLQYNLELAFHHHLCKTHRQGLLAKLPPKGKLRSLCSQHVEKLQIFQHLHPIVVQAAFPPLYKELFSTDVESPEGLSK
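Using a luciferase readout, inhibitors were identified by reduced reporter activity in Drosophila cells coexpressing a copper-inducible Gal4–ROR gamma fusion and UAS-driven Photinus luciferase, incubated 20 hr after 700 uM copper sulfate.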
VP16 counter: counter-screen for ROR gamma inhibitors: Gal4-VP16 reporter | Potency, µM (series often up to 53.6 µM), for the others: at the top dose activity, negative = inhibition, hits mostly inhibitors | AID 2546 | Drosophila S2 Gal4-VP16 UAS-luciferase, luminescence, 20 h | 3.5% of 310,000 active;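 also: Gal4-VP16 expression switched on by copper sulfate through the metallothionein promoter; potency is read from the fitted curve at half-maximal effect; % is scaled to controls: 0 for no effect and ±100 for the full control effect; nearly all actives have a fitted effect of over 50% in size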
Active calls of the source: *; ? = inconclusive; . = no result given; [ ] = another dose, or the depositor's remark. Only a selection was taken, and hits are over-represented in it overall. Unless noted, calls follow the shape of the dose curve; as a rule, active = well fitted curve in the direction sought with a large enough effect; inconclusive = small, poorly fitted or top-dose-only effect, or another doubt; inactive = no such curve, though single readings can be large; an effect the other way counts as inactive or inconclusive.

SMILES	Giardia kill	Integrin act MD	ERG-DNA inh	RORgamma inh	VP16 counter
CN(C)c1cc(Nc2ccc(O)cc2)c([N+](=O)[O-])c2nonc12	-5	-14%	-18%	2%	-2%
Cc1ccc(NC(=O)CCN2CCC(C(N)=O)CC2)cc1	3	-39%	18%	-2%	-2%
Cc1cccc(-c2nc(SCC(=O)N(C)c3ccccc3)c3c(=O)n(C)c(=O)n(C)c3n2)c1	.	.	2%	.	.
COc1ccc2ccc3c(c2c1)N=C[C@]1(O3)N(C)c2ccccc2C1(C)C	-16	-53%	2%	13µM*	?
Cc1ccn2c(NC3CCCCC3)c(C)nc2c1	-14	-38%	0%	13µM*	?
COc1ccc(CNC(=O)CC(c2ccc(OC)c(OC)c2)N2Cc3ccccc3C2=O)cc1 (stereo not drawn)	.	.	0%	.	.
COc1cnc(-c2ccccn2)nc1Oc1ccc(Cl)c2ccccc12	8	-38%	-5%	1.3µM*	7.9µM*
O=C(c1ccc(F)cc1)C(CN1CCOCC1)c1ccccc1 (stereo not drawn)	10	-15%	.	5.6µM*	11µM*
COc1[nH]c(/N=C/c2ccccc2)c(C#N)c1C#N	-5	5%	32µM*	9%	-8%
CC[C@@]1(O)C[C@H](O[C@H]2C[C@@H](N(C)C)[C@@H](O[C@H]3C[C@@H](O)[C@@H](O[C@H]4CCC(=O)[C@@H](C)O4)[C@@H](C)O3)[C@@H](C)O2)c2c(cc3c(c2O)C(=O)c2c(O)cccc2C3=O)[C@H]1C(=O)OC	.	.	.	0.32µM*	0.56µM*
CCOCCCNC(=O)C(c1ccccc1)N1Cc2ccccc2C1=O (stereo not drawn)	.	.	-1%	.	.
CCCCCOc1ccccc1CN1C(=O)C(=O)c2cc(C)ccc21	.	.	-5%	.	.
CCN(CC)c1ccc(/C=N/NC(=S)NCc2ccccc2)cc1	10	-25%	-14%	1.3µM*	4µM*
O=C1c2cccc3c([N+](=O)[O-])ccc(c23)C(=O)N1c1ccc(Cl)cn1	1	-64%	0%	?	7.9µM*
Fc1ccc(-n2c(-c3ccc4c(c3)OCO4)n[nH]c2=S)cc1Cl	8	19%	-5%	?	?
CC(=O)N1CCC[C@@]2(CCN(Cc3nccs3)C2)C1	.	.	.	-9%	1%
Cc1ccc(C(=O)NCc2nc3ccccc3[nH]2)o1	-6	3%	8%	-21%	-20%
COCCn1c(COC)nc2ccccc21	-10	5%	2%	-11%	0%
Cc1cccc(NC(=S)N(c2ccccc2)C(C)C)c1C	25	2%	-5%	14µM*	25µM*
Cc1cc2cc(CNC(=S)Nc3ccc(OC(F)(F)F)cc3)ccc2n1C	-11	15%	20µM*	-35%	18%
COc1ccc(-c2csc3nc[nH]c(=O)c23)cc1OC	1	-19%	-3%	16%	7%
CCC[C@H]1NC(=O)[C@H](C)N(C)C(=O)C(C)(C)C(=O)C(C)NC(=O)[C@H](Cc2ccc(OC)cc2)N(C)C(=O)[C@H](C(C)C)N(C)C(=O)CNC(=O)[C@H](CC(C)C)N(C)C(=O)CNC(=O)[C@H]([C@@H](C)CC)OC(=O)[C@H]1C (stereo partly drawn)	?	0%	-3%	.	.
CCOc1ccc(-n2c(N)c(-c3nc4ccccc4n3C)c3nc4ccccc4nc32)cc1	10	-3%	8%	1µM*	1.3µM*
CCOc1ccc(/C=N/Nc2nc(C)cs2)c(O)c1	5	-20%	2%	1.4µM*	2.2µM*
C=CCN(CC=C)C(=O)C1CCN(S(=O)(=O)c2ccc(N3CCCC3=O)cc2)CC1	10	10%	5%	8%	1%
SMILES	Giardia kill	Integrin act MD	ERG-DNA inh	RORgamma inh	VP16 counter
Fc1ccc(F)c(NC(=S)NCCc2ccccc2)c1	-19	-41%	17%	4.5µM*	?
CCOc1ccc(CCNC(=O)C2CCCN(S(=O)(=O)N(C)c3ccc(F)cc3)C2)cc1 (stereo not drawn)	.	.	-4%	.	.
COc1ccccc1-c1cc(C(=O)Nc2cccnc2Cl)no1	4	?	21%	1%	-2%
CCCCNC(=O)CCCn1c(=O)c2ccccc2n(CC(=O)Nc2ccccc2OCC)c1=O	.	.	-5%	.	.
CCN1/C(=C2\SC(=S)N(Cc3ccccc3)C2=O)Sc2ccccc21	18	?	5%	1%	-2%
FC(F)(F)c1cc(CO[C@H]2CCCN[C@H]2c2ccccc2)cc(C(F)(F)F)c1	.	.	.	25µM*	-28%
Cc1ccc(/C=N/Nc2nnc(Cl)c3ccccc23)cc1	?	-41%	8%	3.2µM*	13µM*
COc1ccccc1NC(=S)NC(C)C(c1cccs1)N1CCOCC1 (stereo not drawn)	?	0%	1%	13µM*	?
CCCOc1ccc(CNC(=S)N/N=C/c2ccc([N+](=O)[O-])cc2)cc1	-5	2%	2%	1.3µM*	1.6µM*
Cc1ccc(N2CC(C(=O)Nc3ncc([N+](=O)[O-])s3)CC2=O)cc1 (stereo not drawn)	-85*	7%	6%	?	0%
Cc1ccc(C(=O)Nc2nc3ccc(S(C)(=O)=O)cc3s2)s1	-16	-14%[7.66 µM]	0%	3.2µM*	?
CCN(c1ccccc1)C(CNS(=O)(=O)c1ccccc1)c1ccccc1 (stereo not drawn)	.	.	0%	.	.
Cc1ccc2nc(Nc3nc(=O)c4ccccc4n3C)nc(C)c2c1	.	.	.	0.79µM*	1µM*
O=C1COc2ccc(C(=O)/C=C/c3ccccc3)cc2N1	1	-24%	3%	-38%	3%
COc1ccccc1/C=C/C=N/n1c(-c2ccccn2)n[nH]c1=S	-1	-57%	8%	?	2%
O=C(COC(=O)c1ccccn1)Nc1nc(-c2cccc([N+](=O)[O-])c2)cs1	-10	1%	-3%	13µM*	35µM*
CCC(=O)N1CCN(c2ccc(Cl)cc2NC(=S)NC(=O)c2ccco2)CC1	5	-14%	-10%	.	.
CS(=O)(=O)Nc1ccc2c(c1)[C@H]1C[C@H](CC(=O)NCc3ccccc3)O[C@H](CO)[C@H]1O2	.	-12%	.	.	.
COCCn1c(=S)[nH]c2cc(C(=O)N3CC(C)CC(C)C3)ccc2c1=O (stereo not drawn)	26	-7%	9%	11µM*	?
COc1ccc(CNC(=S)NCc2ccc(F)cc2)cc1OC	-3	-1%	9%	-42%	?
COc1cc2cc(C(=O)N3CCOCC3)cc(-c3ccc(C)cc3)c2cc1OC	17	-11%	10%	?	8.9µM*
CCOc1ccccc1NC(=O)c1sc2nc3c(cc2c1N)CN(Cc1ccccc1)CC3	.	.	4%	.	.
COc1ccc(/C=C(\C#N)C(=O)OCC(=O)Nc2ccc(-c3nc4ccc(C)cc4s3)cc2)cc1	-12	13%	1%	0.5µM*	2µM*
CCCn1c(C)nc2c(NCC(C)(C)CN(C)C)nc(C)nc21	.	.	.	-6%	-2%
Cc1cccc(C)c1OCCNC(=O)CCC(=O)c1ccccc1	-1	-12%	-9%	1%	?
